Only a selection was taken, and hits are over-represented in it overall.
Pf Dd2 growth: Plasmodium falciparum Dd2 growth inhibition | P. falciparum Dd2 growth, SYBR Green, 72 h | Potency, µM (top dose mostly 28.9 µM), without a hit: at the highest dose activity, negative = inhibition, hits mostly inhibitors | actives 4.3% (n = 120,000) | AID 1347417; active = well fitted inhibition curve with a large enough effect;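 also: plate controls were DMSO vehicle for no effect and reference drug for full effect; nearly all actives have a fitted effect of over 65% in size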
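Readout: SYBR Green fluorescence, 485 nm excitation, 535 nm emission, after ~16 h lysis at 37C. Before that, Dd2-infected red cells (2.5% hematocrit) grew 72 h with compound, 29 uM top final concentration.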
Active calls of the source: *; i = inactive; [ ] = dose if it differs, or a comment. Potency is read from the fitted curve at half-maximal effect.

SMILES | Pf Dd2 growth
COc1ccc(-c2nc(C3CC3)nc3c2CCN(CC2CC2)CC3)cc1 | -11%
O=C(c1noc2c1CCCC2)N1CCOc2ccc(CN3CCN(c4ccccn4)CC3)cc2C1 | -17%
CCCC(=O)N1Cc2ccccc2CC2(CCCN2Cc2ccncc2)C1 (stereo not drawn) | 8.9µM*
Cc1c(CN(C)Cc2cccc(C(=O)Nc3ccc(C#N)cc3)c2)cnn1C | 15%
Cc1ccc(NC(=O)C[C@H]2NC(=O)c3ccccc3NC2=O)c(Cl)c1 | -12%
Cc1ccc(-c2nn(-c3cccc(F)c3)cc2CN(C)CCO)o1 | 7.9µM*
COc1ccc(-c2cc([C@H]3CN4CC[C@H]3C[C@@H]4COC(=O)NC(C)C)n(C)n2)cc1OC | i
Cc1c(Cl)cccc1NC(=O)Cn1ccn2nc(-c3ccccc3)c(CO)c2c1=O | 1%
Cc1cc(C)cc(NC(=O)N2CCCC2c2nncn2C2CCCC2)c1 (stereo not drawn) | -8%
COc1cccc2cc(-c3nnc(-c4ccc(Cl)cc4)o3)c(=O)oc12 | 52%
Cc1nc(-c2ccccc2)cc([C@H]2CN3CC[C@H]2C[C@@H]3CNC(=O)N2CCOCC2)n1 | i
C[C@@H](NC(=O)[C@@]1(O)C[C@@H](O)[C@H](O)[C@@H](NC(=O)Nc2ccc(OC(F)(F)F)cc2)C1)C(N)=O | 8%
CCOc1cccc(CNC(=O)c2noc(-c3ccc(F)cc3)n2)c1 | 31%
C#C[C@H]1CN2CC[C@H]1C[C@@H]2CNS(=O)(=O)CCC | i
COc1cccc(NC(c2nnc(-c3ccccc3)o2)c2ccc(F)cc2Cl)c1 (stereo not drawn) | 10µM*
C[C@H]1[C@@H]2[C@@H](O)C([C@H](C)C(=O)NCc3cccs3)CC[C@@]2(C)CC[C@@H]1NC(=O)c1cncnc1 (stereo partly drawn) | i
N#Cc1ccc(C(=O)N2C[C@@H]3C[C@H](C2)c2c(/C=C/c4ccc(Cl)cc4)ccc(=O)n2C3)cc1 | i
Cc1oc2ccc(O)c(CN3CCCC(C)C3)c2c1C(=O)Nc1ccccc1 (stereo not drawn) | 0.89µM*
O=C(NCc1ccccc1)N1CCCC(Cc2noc(-c3ccncc3)n2)C1 (stereo not drawn) | i
O=C(CN1C(=O)CNC1=O)N[C@@H]1[C@@H](Cc2ccccc2)[C@H]2OCC[C@@H]12 | 11%
CCC(=O)N1CCc2sc(C(=O)NCc3ccc(C)cc3)cc2C1 | i
O=C1NCCCCCN(S(=O)(=O)c2cccc(F)c2)[C@H]2CCCC[C@@H]12 | 14%
COc1cccc2cc(-c3nc(-c4ccc(C)cc4)c(C)s3)c(=O)oc12 | 75%
COC[C@@H]1CN(C(=O)Cc2cccc(OC)c2)C[C@H]1c1ccccn1 | -3%
Cc1nc(-c2cccs2)cc([C@H]2CN3CC[C@H]2C[C@@H]3CNC(=O)Nc2cccc(C(F)(F)F)c2)n1 | 8.9µM*
SMILES | Pf Dd2 growth
CC(C)NC(=O)C[C@@H]1c2nc(NC(=O)c3ccc(F)cc3)sc2C[C@@H]2[C@](C)(CO)[C@H](O)CC[C@]21C | i
COCC1CN(Cc2cccc(OC(F)(F)F)c2)CC12CCNCC2 (stereo not drawn) | 1.3µM*
CC(=O)NC[C@H]1C[C@@H]2CCN1C[C@@H]2c1cc(-c2ccc3ccccc3c2)nn1C | i
O=C(NC1CCN(C(=O)N2CC3CC(C2)[C@H]2CCCC(=O)N2C3)CC1)C1CCCC1 (stereo partly drawn) | -25%
COc1ccc(OC)c(S(=O)(=O)N2CCc3nn(CC4CC4)c(=O)n3CC2)c1 | -8%
CC(C)CN1C(=O)c2ccccc2C(C(=O)Nc2nncs2)C12CCCC2 (stereo not drawn) | 13µM*
CCc1cccc(NC(=O)N2CC(c3nnc(C(C)C)o3)C3(CCOCC3)C2)c1 (stereo not drawn) | -10%
Cc1cccc(C)c1NC(=O)N1CCC(n2cc(-c3cccnc3)nn2)CC1 | -5%
COc1ccc(C(=O)N2CCc3nnc([C@@H]4C[C@@H](O)CN4C)n3CC2)cc1F | 10%
COc1ccc(NC(=O)NCC2CCOCC2)cc1F | 15%
Cc1cc(C)cc(-n2c(SCC(=O)N3CCCC3)nc3c([nH]c4ccccc43)c2=O)c1 | 10%
Cc1csc(NC(=O)c2ccc3c(c2)OCCN(CCC(F)(F)F)C3)n1 | -20%[44.1 µM]
C[S+](=O)([O-])N1Cc2ccccc2CC2(CCCCN2Cc2ccccc2)C1 (stereo not drawn) | -27%
O=C(NC[C@H]1O[C@@H]2C[C@@H](CC(=O)N3CCOCC3)O[C@@H]2[C@@H]1O)Nc1ccc(F)cc1 | 2%[44.1 µM]
NC1(C(=O)N2CCOC(CC(c3ccccc3)c3ccccc3)C2)CC1 (stereo not drawn) | 10µM*
Cc1ccc(C(=O)N2CCC3(C2)C(=O)Nc2ccccc23)cc1 (stereo not drawn) | -10%
COc1cc(-c2noc(-c3ncn4c3COC(c3ccc(F)cc3)C4)n2)cc(OC)c1OC (stereo not drawn) | 11µM*
CCOC(=O)c1cc(-c2ccccc2)n(CCC(=O)Nc2cc(OCC)ccc2OCC)c1C | 21%
Fc1ccc(OC2CN(Cc3ccc(C(F)(F)F)cc3)C2)c(F)c1 | -8%
COc1ccccc1-c1nc(COC(=O)C2=CN(Cc3ccccc3)S(=O)(=O)N=C2C)no1 | i
COc1ccc(CN2CCCC3(COc4ccccc4[S+](=O)([O-])N3)C2)cc1 (stereo not drawn) | -2%
Cc1nc(-c2ccccc2)cc([C@H]2CN3CC[C@H]2C[C@@H]3CNC(=O)CCCC(=O)O)n1 | 20%[44.1 µM]
Cc1ccc(NC(=O)N2CCC(Cc3nncn3Cc3ccccc3)C2)cc1C (stereo not drawn) | -6%

Assay outcomes: PubChem, National Center for Advancing Translational Sciences (NCATS)
